The values that follow come from PubChem BioAssay AID485346 (Sanford-Burnham Center for Chemical Genomics, 2010).

The whole screen tested about 330,000 compounds, of which about 10,000 (3%) were called active. This excerpt belongs to a sample that is enriched for actives. A number with no mark means an inactive call.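 Rule for the calls: active = inhibition of at least 50% at 8 µM in the primary screen; inactive = the rest.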

Protein Mdm4 (Homo sapiens) + E3 ubiquitin-protein ligase Mdm2 (Homo sapiens), sequence (O15151 whole entry, looked up): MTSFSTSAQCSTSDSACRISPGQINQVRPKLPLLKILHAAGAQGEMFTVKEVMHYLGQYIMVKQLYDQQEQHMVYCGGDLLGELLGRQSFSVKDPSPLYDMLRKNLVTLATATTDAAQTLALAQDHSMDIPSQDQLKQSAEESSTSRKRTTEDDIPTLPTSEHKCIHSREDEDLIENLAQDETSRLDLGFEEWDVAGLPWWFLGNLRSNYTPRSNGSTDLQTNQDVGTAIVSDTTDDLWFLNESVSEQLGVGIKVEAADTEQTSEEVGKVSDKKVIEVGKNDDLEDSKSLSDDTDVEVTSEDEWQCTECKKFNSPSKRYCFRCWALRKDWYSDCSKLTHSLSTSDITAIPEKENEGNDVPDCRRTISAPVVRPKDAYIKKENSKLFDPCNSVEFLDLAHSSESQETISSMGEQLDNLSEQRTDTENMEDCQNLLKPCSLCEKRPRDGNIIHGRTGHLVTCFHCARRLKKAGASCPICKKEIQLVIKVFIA
Protein Mdm4 (Homo sapiens) + E3 ubiquitin-protein ligase Mdm2 (Homo sapiens), sequence (Q00987 whole entry, looked up): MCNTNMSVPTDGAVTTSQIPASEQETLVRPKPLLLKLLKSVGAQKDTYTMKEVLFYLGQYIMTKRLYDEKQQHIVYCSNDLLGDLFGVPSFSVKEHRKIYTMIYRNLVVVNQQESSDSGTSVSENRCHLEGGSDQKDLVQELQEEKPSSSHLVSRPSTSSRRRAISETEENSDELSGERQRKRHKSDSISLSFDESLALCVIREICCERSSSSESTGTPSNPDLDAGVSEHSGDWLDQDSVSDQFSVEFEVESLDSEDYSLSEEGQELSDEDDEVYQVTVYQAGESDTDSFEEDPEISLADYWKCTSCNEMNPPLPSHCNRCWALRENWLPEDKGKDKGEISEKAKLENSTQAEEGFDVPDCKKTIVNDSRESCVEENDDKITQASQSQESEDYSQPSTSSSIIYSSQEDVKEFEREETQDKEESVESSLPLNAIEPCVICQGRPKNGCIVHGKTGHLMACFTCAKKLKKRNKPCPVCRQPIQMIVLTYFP

This assay addresses Protein Mdm4 (Homo sapiens) + E3 ubiquitin-protein ligase Mdm2 (Homo sapiens) (UniProt O15151+Q00987). Briefly: disruptors of Mdm2/MdmX RING complex – cell-based, luminescence, split luciferase, SaOS-2, uHTS, primary screen (AID 485346). Particulars: SaOS-2 split-luciferase Mdm2/MdmX complementation, at 8 µM, active compounds read high.
Regarding `COc1ccccc1C1CC(=O)n2c(nc(-c3ccccc3)c2-c2ccccc2)S1` (stereo unspecified), the inhibition is -21.8%.

In the case of `CCCCn1c(-c2cccc(C)c2)nc2cc3[nH]c(=O)c(C(C)C)nc3cc21`, the inhibition is 55.1% (active).

Take `Cc1c(C)n(Cc2ccc(Cl)cc2)c2ccc(C(=O)NCCCN3CCOCC3)cc12`: the inhibition is 45.2%.

For `CC(=O)Nc1ccc(NS(=O)(=O)c2ccc3c(c2)NC(=O)CC(=O)N3)cc1`, the inhibition is 9.58%.

Take `CCOc1cc(C(=O)N2CCc3cc(OC)c(OC)cc3C2)ccc1OC(F)F`: the inhibition was 51% (active).

With `c1ccc2c(c1)C(=NC1CCCCC1)NC2=NC1CCCCC1`, the inhibition is 94.3% (active).

Take `OC(COc1ccc(F)cc1Cl)CN1CCc2ccccc2C1` (stereo unspecified): the inhibition is -9.27%.

For `COc1cccc(NC(=O)[C@H](Cc2c[nH]c3ccccc23)NC(=O)[C@@H]2Cc3ccccc3CN2)c1`, the inhibition is 94.4% (active).

In the case of `CC[C@H]1CN2CCc3cc(OC)c(OC)cc3[C@@H]2C[C@@H]1C[C@H]1NCCc2cc(OC)c(OC)cc21`, the inhibition is 91.7% (active).

With `CCN(c1ccccc1)S(=O)(=O)c1ccc(C(=O)Nc2nccs2)cc1`, the inhibition was -12.4%.

On to `CCCCN1C(=O)/C(=C2/C=CC=CN2C)SC1=S`, for which the inhibition was -6.03%.

On to `Cc1noc(C)c1CCC(=O)N1CCCC(CO)(Cc2ccccc2)C1` (stereo unspecified), for which the inhibition was -31.3%.

Take `COc1ccc(NC(=O)c2ccco2)cc1NC(=O)c1ccc(C#N)cc1F`: the inhibition was 5.85%.

Regarding `CNC(=O)NC(=O)C(OC(=O)c1cccc(S(=O)(=O)N2CCCCC2)c1)c1ccccc1` (stereo unspecified), the inhibition is -21.4%.

For `Cc1cccc(N2CCN(C(=O)c3cc4c(=O)[nH]c5ccccc5c4n3C)CC2)c1C`, the inhibition is 40.5%.

As to `CCC(C)(C(=O)Nc1ccccc1C)N(C(=O)CNC(C)=O)c1ccc(C)cc1` (stereo unspecified), the inhibition was -5.46%.

On to `Cc1c(NC(=O)CSc2nnnn2-c2ccc(C(=O)O)cc2)c(=O)n(-c2ccccc2)n1C`, for which the inhibition is 11%.

`COc1ccc(Br)cc1C(=O)Nc1cccc(C)c1C`: the inhibition is -15.3%.

Regarding `CC(C)OCCCNC(=O)CN1C(=O)/C(=C/c2ccccc2F)Oc2ccccc21`, the inhibition was 13.4%.

On to `CS(=O)(=O)N(CC(O)Cn1c2ccccc2c2ccccc21)c1cccc2ccccc12` (stereo unspecified), for which the inhibition was 64.1% (active).

As for `CCN(CCCNC(=O)C1CCN(S(=O)(=O)c2cnc[nH]2)CC1)c1ccccc1`, the inhibition is 37.3%.

Take `Cc1ccc(-c2ccc(=O)n(Cc3ccc(F)cc3Cl)n2)cc1`: the inhibition was -15.3%.

On to `COc1ccc2sc(-c3ccccc3OC)c(-c3ccc(OCCN4CCCC4)cc3)c2c1`, for which the inhibition is 73.2% (active).

For `C=CCC[C@H](Cc1ccc(F)cc1)C(=O)OC[C@@H](Cc1c[nH]c2ccccc12)NC(=O)[C@H](CC=C)CC(=O)N[C@H](CO)Cc1ccccc1`, the inhibition was 38.1%.

For `Cc1ccccc1CNC(=O)CCC(=O)N1Cc2ccccc2Oc2ncccc21`, the inhibition is 18.7%.

For the compound `CCOC(=O)C1=C(c2ccccc2)NC(=O)NC1c1cc(OCC)c(O)c([N+](=O)[O-])c1` (stereo unspecified), the inhibition is -2.5%.

Regarding `CC(C)(C)OC(=O)C[C@@H]1C/C=C\C[C@@H](CC(=O)N[C@@H](CO)Cc2ccccc2)C(=O)N2CCC[C@H]2COC1=O`, the inhibition is 9.85%.

Take `O=C(NCCCO)c1cc2c([nH]c3ccccc32)c(-c2ccc(F)cc2)n1`: the inhibition is 40.9%.

Take `CCN(Cc1ccccc1)S(=O)(=O)c1cc2c3c(c1)CCN3C(=O)CC2`: the inhibition was -8.54%.

Regarding `COc1ccc(NC(=O)C(=O)NCC(=O)Nc2cccc(C(F)(F)F)c2)cc1`, the inhibition is 12.2%.

Regarding `O=C(NNc1cc(Cl)ccc1Cl)c1cccnc1Cl`, the inhibition is 9.63%.

`COC(=O)c1sc(-c2ccc(C(C)(C)C)cc2)cc1NC(=O)/C=C/C(=O)O`: the inhibition is 59.5% (active).

With `C#CCOCCOCCOCCNc1nc(N2CCN(C(=O)CCCCCCCCCCNC(=O)[C@H](CCCCN)n3cc(C)nn3)CC2)nc(N2CCN(C(=O)CCCCCCCCCCNC(=O)[C@H](CO)n3cc(CCCSC)nn3)CC2)n1`, the inhibition was 52.3% (active).

In the case of `Cc1c(NC(=O)C(C)OC(=O)c2ccccc2O)c(=O)n(-c2ccccc2)n1C` (stereo unspecified), the inhibition is 13.1%.

For the compound `O=C(NCCCn1ccnc1)C(=O)NCC1OCCN1S(=O)(=O)c1cc(F)ccc1F` (stereo unspecified), the inhibition was -11.2%.

With `O=C(Cn1cnc2c(nnn2Cc2ccc(F)cc2)c1=O)NCc1ccc2c(c1)OCO2`, the inhibition is 7.94%.

As for `Cc1ccc(/C=N/NC(=O)C2=NNC(c3ccccc3)(c3ccccc3)C2)c(O)c1`, the inhibition is 42.2%.

As to `Cc1ccc(OCCOCCOc2ccc(Br)cc2/C=N\NC(=O)c2ccncc2)cc1`, the inhibition was 59.9% (active).

Turning to `COc1ccc(NC(=O)CCCC2CCCCC2)c(OC)c1`, the inhibition was -13.7%.

Turning to `COCCNC(=O)CSc1nc2sccc2c(=O)n1-c1ccccc1`, the inhibition was 6.49%.

Take `O=C(N[C@@H](Cc1c[nH]c2ccccc12)C(=O)O)OCC1c2ccccc2-c2ccccc21`: the inhibition was -20.2%.

For the compound `CCOC(=O)/C(=C\c1ccc([N+](=O)[O-])cc1)C(=O)c1cc(C(C)=O)c(Nc2ccccc2)s1`, the inhibition was 99.3% (active).

In the case of `Cc1cccc(NC(=O)N2CCCCCC2)c1C`, the inhibition is 23.2%.

On to `Cc1cc(C)n(-c2ccc(NC(=O)C3CCCCN3C(=O)c3cccs3)cc2)n1` (stereo unspecified), for which the inhibition was 12%.

On to `CCN(CC)CCn1cnc2c1c(=O)n(CCOC(=O)c1cc(OC)c(OC)c(OC)c1)c(=O)n2C`, for which the inhibition is 11.6%.

For `Cc1ccc(NNC(=O)C2CCC2)cc1C`, the inhibition is -2.12%.

For `CCN(CC(=O)N1CCCC1)S(=O)(=O)c1ccc(F)cc1`, the inhibition was -4.05%.

On to `O=C(CSc1nncn1-c1cccnc1)N1CCOCC1`, for which the inhibition was -14.1%.

In the case of `O=C(CN1CCN(C2CCCCC2)CC1)Nc1ccccc1N1CCCCC1`, the inhibition is 20%.

`CCOc1cc(N2CCOCC2)c(OCC)cc1NC(=O)COc1cccc(Cl)c1`: the inhibition was -4.41%.

As for `COc1ccc(/C=C/C(=O)N2CCCC2)cc1OC`, the inhibition is 5.87%.

As for `Cc1ccc(OCC(=O)OC(C)CN(C)Cc2ccccc2)cc1` (stereo unspecified), the inhibition was -13.3%.

As to `Cc1n[nH]c(=O)nc1N/N=C/c1cccs1`, the inhibition was -4.56%.

Consider `CC(C)c1nccn1S(=O)(=O)c1cc([N+](=O)[O-])ccc1Cl`, for which the inhibition was 25.4%.

Take `COc1ccccc1/C=N\Nc1cc(C)nc(-n2nc(C)cc2C)n1`: the inhibition was 57.4% (active).

As to `Cc1ccc(S(=O)(=O)c2c(COC(=O)c3cccc(Cl)c3)c(-c3ccccc3)nn2C)cc1`, the inhibition is 7.27%.

Take `CCO[C@@H]1OC(C(=O)NCc2nc3ccccc3[nH]2)=C[C@H](C2CCCCC2)[C@H]1CCCO`: the inhibition was 18.5%.

Turning to `CCN=c1sc(C(=O)Nc2ccccc2)c(C)n1CC`, the inhibition was 18.2%.

`COc1ccccc1CCNC(=O)C1CCN(C(=O)/C=C/c2ccccc2)CC1`: the inhibition is -2.9%.

Consider `CCc1ccc(NC2Nc3cc(C)nn3S2)cc1` (stereo unspecified), for which the inhibition was -161%.

Take `Cc1cc(NC(=O)CCC(=O)N(c2cccc(F)c2)C(C(=O)NC2CCCC2)c2ccncc2)no1` (stereo unspecified): the inhibition is -20%.
